Experiment [1] deals with T1, Ephrin type-B receptor 2 (Homo sapiens) (UniProt P29323).
T1 sequence (whole entry): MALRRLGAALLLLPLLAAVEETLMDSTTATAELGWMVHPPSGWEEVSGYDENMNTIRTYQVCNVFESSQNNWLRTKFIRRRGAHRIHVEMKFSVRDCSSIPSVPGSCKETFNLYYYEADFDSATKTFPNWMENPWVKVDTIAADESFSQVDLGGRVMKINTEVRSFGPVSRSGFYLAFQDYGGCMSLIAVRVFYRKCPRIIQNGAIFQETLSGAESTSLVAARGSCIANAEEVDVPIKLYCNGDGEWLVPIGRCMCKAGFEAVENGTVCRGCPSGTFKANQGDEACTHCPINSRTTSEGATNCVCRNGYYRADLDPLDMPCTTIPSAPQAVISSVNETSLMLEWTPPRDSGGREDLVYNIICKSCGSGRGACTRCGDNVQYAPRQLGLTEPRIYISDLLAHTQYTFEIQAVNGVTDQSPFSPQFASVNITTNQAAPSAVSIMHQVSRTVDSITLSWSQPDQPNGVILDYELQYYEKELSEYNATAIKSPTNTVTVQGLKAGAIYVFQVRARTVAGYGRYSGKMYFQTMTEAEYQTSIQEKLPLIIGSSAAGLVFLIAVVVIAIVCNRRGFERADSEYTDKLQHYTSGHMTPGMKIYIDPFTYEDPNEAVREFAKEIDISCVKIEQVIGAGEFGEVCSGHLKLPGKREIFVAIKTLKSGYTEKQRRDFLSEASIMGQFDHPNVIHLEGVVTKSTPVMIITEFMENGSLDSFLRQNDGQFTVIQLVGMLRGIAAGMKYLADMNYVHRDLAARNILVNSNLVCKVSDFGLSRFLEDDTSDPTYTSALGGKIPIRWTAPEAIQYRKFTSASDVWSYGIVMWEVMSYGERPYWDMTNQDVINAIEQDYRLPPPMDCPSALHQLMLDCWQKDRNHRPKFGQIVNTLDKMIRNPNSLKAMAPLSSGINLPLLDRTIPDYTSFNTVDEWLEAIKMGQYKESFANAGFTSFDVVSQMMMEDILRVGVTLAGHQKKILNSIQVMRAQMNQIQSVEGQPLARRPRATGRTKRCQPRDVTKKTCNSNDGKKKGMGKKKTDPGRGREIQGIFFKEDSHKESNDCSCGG
The following applies: at 1 µM.

For experiment [2], the target named is T2, Ephrin type-B receptor 3 (Homo sapiens) (UniProt P54753).
T2 sequence (whole entry): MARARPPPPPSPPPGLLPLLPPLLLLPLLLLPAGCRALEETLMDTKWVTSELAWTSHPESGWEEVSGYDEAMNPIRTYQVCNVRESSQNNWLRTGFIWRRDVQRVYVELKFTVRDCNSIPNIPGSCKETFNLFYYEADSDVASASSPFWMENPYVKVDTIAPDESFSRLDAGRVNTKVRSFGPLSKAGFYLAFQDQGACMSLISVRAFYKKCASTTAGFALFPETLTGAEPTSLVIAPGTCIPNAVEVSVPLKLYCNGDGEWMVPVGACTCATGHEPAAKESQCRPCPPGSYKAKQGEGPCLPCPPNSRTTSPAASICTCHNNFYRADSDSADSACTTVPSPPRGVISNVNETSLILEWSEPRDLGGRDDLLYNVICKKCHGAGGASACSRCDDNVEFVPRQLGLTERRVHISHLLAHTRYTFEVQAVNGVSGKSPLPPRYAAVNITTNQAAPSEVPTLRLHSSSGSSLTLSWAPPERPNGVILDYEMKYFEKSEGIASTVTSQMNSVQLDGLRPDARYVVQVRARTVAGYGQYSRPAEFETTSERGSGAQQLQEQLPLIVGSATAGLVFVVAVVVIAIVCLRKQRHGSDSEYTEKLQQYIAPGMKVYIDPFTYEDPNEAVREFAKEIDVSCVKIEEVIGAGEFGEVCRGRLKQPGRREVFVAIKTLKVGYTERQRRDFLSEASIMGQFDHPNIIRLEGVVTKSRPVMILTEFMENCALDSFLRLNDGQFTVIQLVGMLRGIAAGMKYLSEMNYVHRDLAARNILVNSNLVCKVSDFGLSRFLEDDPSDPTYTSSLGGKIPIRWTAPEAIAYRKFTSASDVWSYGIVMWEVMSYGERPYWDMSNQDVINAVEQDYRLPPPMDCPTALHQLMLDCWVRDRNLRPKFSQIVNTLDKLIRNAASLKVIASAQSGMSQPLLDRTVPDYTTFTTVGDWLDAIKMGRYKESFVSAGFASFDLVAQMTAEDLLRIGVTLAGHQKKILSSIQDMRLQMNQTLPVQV
The following applies: at 0.1 µM.

The target of experiment [3] is T2, Ephrin type-B receptor 3 (Homo sapiens). The conditions noted are these: at 1 µM.
The target of experiment [4] is T3, Ephrin type-B receptor 4 (Homo sapiens) (UniProt P54760).
T3 sequence (whole entry): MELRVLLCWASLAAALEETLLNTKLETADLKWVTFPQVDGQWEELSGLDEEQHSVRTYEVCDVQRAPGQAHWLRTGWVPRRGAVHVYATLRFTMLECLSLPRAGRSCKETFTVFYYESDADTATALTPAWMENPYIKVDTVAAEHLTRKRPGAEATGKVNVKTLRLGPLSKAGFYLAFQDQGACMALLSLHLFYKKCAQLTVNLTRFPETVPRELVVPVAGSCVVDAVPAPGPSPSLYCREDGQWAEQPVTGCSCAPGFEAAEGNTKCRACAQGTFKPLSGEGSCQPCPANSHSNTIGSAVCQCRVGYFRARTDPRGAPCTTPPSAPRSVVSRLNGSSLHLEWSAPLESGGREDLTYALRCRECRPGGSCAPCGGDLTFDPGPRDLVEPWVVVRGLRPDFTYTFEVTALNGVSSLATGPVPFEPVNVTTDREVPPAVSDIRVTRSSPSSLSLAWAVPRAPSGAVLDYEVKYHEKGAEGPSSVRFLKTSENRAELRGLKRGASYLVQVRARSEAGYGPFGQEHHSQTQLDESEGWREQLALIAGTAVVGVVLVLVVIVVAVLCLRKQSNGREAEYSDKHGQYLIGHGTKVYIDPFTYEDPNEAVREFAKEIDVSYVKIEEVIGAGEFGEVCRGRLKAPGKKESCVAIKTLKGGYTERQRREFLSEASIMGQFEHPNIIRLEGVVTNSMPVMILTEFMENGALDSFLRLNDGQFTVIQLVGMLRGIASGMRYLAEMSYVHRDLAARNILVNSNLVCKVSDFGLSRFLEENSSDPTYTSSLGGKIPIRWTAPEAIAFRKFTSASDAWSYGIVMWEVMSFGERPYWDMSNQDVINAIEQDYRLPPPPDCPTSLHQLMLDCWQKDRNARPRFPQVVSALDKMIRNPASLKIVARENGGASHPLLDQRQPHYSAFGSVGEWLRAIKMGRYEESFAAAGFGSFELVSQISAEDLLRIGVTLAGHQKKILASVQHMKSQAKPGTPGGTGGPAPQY
The conditions noted are these: at 0.1 µM.

Experiment [5] has as its target T3, Ephrin type-B receptor 4 (Homo sapiens). The conditions noted are these: at 1 µM.
The target of experiment [6] is Receptor tyrosine-protein kinase erbB-2 (Homo sapiens) (UniProt P04626). The following applies: at 0.1 µM.
The target is the same in experiment [7]. The conditions noted are these: at 1 µM.
For experiment [8], the target named is Receptor tyrosine-protein kinase erbB-4 (Homo sapiens) (UniProt Q15303). The following applies: at 0.1 µM.
Experiment [9] shares this target. The following applies: at 1 µM.
The target of experiment [10] is Tyrosine-protein kinase Fer (Homo sapiens) (UniProt P16591). The following applies: at 0.1 µM.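 Also: reported figures are averaged percent inhibition of FER.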

For orientation: inhibition means the relative decrease from the control value, in per cent.

Receptor tyrosine-protein kinase erbB-4 (Homo sapiens), sequence (Q15303 whole entry): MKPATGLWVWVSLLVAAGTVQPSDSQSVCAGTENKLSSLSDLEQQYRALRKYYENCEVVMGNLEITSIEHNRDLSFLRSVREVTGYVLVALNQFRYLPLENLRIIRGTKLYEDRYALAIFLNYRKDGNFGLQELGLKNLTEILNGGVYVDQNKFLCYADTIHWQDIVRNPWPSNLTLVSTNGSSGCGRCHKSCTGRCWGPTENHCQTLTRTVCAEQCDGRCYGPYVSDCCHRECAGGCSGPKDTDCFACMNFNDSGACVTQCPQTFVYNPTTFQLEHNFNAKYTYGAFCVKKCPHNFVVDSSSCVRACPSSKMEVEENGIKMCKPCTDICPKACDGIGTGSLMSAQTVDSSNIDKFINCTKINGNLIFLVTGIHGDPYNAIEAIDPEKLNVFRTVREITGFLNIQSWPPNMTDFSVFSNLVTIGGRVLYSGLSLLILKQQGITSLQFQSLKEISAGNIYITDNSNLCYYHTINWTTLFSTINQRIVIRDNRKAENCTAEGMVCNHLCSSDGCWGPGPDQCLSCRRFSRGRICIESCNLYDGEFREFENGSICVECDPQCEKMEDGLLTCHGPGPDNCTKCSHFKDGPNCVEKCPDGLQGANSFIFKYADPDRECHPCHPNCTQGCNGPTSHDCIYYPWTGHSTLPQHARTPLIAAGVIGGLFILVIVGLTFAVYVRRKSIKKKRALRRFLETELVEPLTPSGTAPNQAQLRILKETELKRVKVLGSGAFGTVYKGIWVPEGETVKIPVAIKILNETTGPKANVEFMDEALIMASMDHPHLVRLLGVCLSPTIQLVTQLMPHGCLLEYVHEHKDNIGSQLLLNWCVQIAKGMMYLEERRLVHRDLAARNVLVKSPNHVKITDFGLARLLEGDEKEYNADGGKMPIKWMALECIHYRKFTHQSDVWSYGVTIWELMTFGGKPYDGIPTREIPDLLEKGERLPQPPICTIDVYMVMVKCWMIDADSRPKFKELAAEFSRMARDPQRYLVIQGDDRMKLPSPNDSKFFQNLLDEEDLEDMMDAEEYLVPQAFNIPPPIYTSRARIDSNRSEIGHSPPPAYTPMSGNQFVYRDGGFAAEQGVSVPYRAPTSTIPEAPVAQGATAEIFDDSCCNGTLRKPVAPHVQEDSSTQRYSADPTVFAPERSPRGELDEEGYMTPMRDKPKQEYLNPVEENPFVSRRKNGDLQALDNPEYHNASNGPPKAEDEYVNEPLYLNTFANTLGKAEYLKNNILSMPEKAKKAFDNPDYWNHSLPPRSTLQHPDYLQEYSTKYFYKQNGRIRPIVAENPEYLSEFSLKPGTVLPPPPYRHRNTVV
Tyrosine-protein kinase Fer (Homo sapiens), sequence (P16591 whole entry, looked up): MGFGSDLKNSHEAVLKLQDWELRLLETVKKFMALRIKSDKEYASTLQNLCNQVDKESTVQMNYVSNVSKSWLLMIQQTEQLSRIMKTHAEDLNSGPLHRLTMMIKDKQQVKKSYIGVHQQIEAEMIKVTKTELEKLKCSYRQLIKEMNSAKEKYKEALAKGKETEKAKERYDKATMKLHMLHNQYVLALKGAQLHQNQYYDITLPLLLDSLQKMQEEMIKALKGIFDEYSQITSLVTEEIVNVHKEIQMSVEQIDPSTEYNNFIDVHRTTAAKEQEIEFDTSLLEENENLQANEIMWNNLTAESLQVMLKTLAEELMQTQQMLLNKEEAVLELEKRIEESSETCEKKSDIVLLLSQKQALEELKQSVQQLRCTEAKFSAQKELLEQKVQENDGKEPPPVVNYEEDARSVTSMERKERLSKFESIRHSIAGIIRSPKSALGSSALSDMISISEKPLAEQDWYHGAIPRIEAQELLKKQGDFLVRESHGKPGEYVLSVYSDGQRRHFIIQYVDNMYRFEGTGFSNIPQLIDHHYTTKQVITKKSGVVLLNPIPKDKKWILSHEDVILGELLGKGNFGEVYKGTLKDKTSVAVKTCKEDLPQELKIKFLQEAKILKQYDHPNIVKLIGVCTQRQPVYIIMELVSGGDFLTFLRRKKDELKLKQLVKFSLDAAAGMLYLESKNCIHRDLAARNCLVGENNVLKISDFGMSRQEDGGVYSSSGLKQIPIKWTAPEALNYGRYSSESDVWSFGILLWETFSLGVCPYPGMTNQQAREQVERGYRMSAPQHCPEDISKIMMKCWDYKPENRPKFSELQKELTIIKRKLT
Receptor tyrosine-protein kinase erbB-2 (Homo sapiens), sequence (P04626 whole entry): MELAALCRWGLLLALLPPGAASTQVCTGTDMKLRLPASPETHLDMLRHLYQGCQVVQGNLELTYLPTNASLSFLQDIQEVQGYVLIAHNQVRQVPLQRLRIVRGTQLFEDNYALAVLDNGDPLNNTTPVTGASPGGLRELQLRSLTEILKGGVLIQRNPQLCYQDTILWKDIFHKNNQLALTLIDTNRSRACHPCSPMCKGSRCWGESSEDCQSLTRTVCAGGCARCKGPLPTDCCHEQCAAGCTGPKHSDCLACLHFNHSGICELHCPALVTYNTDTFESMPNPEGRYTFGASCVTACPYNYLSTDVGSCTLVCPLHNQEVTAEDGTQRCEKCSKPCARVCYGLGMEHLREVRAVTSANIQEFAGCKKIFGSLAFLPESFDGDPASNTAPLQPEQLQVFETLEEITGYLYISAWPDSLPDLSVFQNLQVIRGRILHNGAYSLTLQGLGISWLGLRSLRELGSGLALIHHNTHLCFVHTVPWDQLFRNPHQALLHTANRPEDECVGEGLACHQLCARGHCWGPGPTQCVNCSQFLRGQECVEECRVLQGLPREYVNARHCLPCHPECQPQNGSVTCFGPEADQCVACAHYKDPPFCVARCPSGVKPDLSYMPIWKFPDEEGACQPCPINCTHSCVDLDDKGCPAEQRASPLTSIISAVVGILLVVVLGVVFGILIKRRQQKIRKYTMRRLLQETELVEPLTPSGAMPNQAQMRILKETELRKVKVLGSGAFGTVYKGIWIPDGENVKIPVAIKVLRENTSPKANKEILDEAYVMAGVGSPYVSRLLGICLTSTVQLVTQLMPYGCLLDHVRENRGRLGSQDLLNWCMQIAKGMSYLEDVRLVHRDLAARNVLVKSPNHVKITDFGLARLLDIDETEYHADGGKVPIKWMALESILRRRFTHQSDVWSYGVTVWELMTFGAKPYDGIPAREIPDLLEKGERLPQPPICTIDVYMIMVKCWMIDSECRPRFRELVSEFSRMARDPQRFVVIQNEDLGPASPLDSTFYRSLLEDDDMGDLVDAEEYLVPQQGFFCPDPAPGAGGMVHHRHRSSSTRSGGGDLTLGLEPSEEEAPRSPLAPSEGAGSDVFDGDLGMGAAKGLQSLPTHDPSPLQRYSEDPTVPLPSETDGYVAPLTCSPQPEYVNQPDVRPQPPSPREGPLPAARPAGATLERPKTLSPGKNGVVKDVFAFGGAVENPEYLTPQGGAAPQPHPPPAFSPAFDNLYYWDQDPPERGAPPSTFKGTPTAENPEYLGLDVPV

As for `O=C1NC(=O)C(c2ccccc2Cl)=C1Nc1cccc(O)c1`, the inhibition came out at 7.6% in [1]; 4.32% in [2]; 1.16% in experiment [3]; 1.29% in experiment [4]; 3.19% in experiment [5]; 0.64% in experiment [6]. Also, the inhibition was -0.2% in experiment [7], 8.95% in experiment [8], 8.95% in experiment [9] and 4.57% in experiment [10].

`CCn1c(-c2nonc2N)nc2cncc(C(=O)N3CC[C@H](N)C3)c21`: the inhibition was determined as 6.1% in experiment [1]; 6.62% in experiment [2]; 4.88% in experiment [3]; 6.15% in experiment [4]; 2.54% in experiment [5]; 4.24% in [6]. Further, the inhibition worked out at 7.27% in [7], 13.3% in experiment [8], 17.8% in experiment [9] and 1.22% in experiment [10].

Consider `CCCN1CCC=C(c2ccc(Nc3nc(Nc4ccccc4C(N)=O)c4cc[nH]c4n3)c(C)c2)C1`, for which the inhibition was found to be 8.88% in experiment [1]; 1.76% in experiment [2]; 2.4% in [3]; 2.74% in experiment [4]; 3.5% in [5]; 2.98% in experiment [6]. For the same molecule, the inhibition in experiment [7] was determined as 3.15%; in experiment [8], 7.5%; in [9], 27.7%; in [10], 12.8%.

`CCn1c(-c2nonc2N)nc2c(N3CCCC3)nccc21`: the inhibition in experiment [1] is -2.7%; in experiment [2], -2.28%; in experiment [3] it was -3.63%; in experiment [4], -1.4%; in experiment [5], -1.17%; in experiment [6] it was -5.46%. Also, the inhibition is -0.23% in [7], -3.28% in experiment [8], -2.19% in experiment [9] and 2.26% in experiment [10].

On to `CCCN1CCC(Oc2cc(Nc3nc(Nc4cccc(F)c4C(N)=O)c4cc[nH]c4n3)c(OC)cc2Cl)CC1`, for which the inhibition is 13.7% in [1]; 1.47% in experiment [2]; -1.18% in experiment [3]; -0.64% in experiment [4]; 0.69% in experiment [5]; 0.9% in experiment [6]. Also, the inhibition in experiment [7] came out at 1.3%; in [8], 0.71%; in experiment [9], 0.3%; in experiment [10], 3.76%.

As for `O=C1NC(=O)C(c2ccc(Cl)cc2)=C1Nc1ccc(Cl)c(C(=O)O)c1`, the inhibition in experiment [1] was 1.8%; in experiment [2], -6.22%; in experiment [3], -1.9%; in [4], -0.68%; in experiment [5], -1.57%; in [6], -2.94%. The inhibition in experiment [7] was -3.13%; in experiment [8], -7.86%; in [9], -9.87%; in experiment [10], 1.93%.

Consider `CCn1c(-c2nonc2N)nc2c(C#CC(C)(C)O)nc(OC[C@@H](N)c3ccccc3)cc21`, for which the inhibition in experiment [1] was 12.1%; in experiment [2], 0.34%; in experiment [3], -0.22%; in experiment [4], -2.4%; in [5], 1.73%; in experiment [6], -1.67%. Also, the inhibition was -0.37% in [7], -4.79% in experiment [8] and -4.06% in [9].

Take `Cc1cccc(-c2n[nH]cc2-c2ccc3ncccc3n2)n1`: the inhibition in experiment [1] is 5.67%; in experiment [2] it was 2.71%; in [3], 1.95%; in experiment [4], -0.2%; in [5], 2.61%; in [6] it was 1.42%. Further, the inhibition is -0.81% in experiment [7], 2.27% in experiment [8], 4% in experiment [9] and 0.04% in experiment [10].

For the origin of these results see ChEMBL document CHEMBL1961873, “Compounds: GSK PKIS; Assays: Nanosyn kinase panel” (2012).
